Records with an inconclusive call do not appear. Active and inactive are the calls of the source. Unless noted, the call rests on the fitted dose curve; in most records, active means well fitted curve in the direction sought with a large enough effect in the repeat runs; inconclusive means weak or mixed curves; inactive means no such curve, though single readings can be large; an effect the other way counts as inactive or inconclusive.
How the values were obtained:
[1] = qHTS assay to identify small molecule antagonists of the TGF-beta/Smad signaling pathway - cell viability counter screen (AID 1346824); further: nearly all actives have a fitted effect of over 50% in size
How it was run: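 Cytotoxicity counter-screen run in the same wells as the beta-lactamase Smad reporter read: CellTiter-Glo luminescence after 30 min at room temperature. HEK 293T SBE-bla cells had 5 hr compound exposure at 37 C with TGF-beta1 (0.25 ng/mL stock).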

[2] = qHTS assay to identify small molecule agonists of the TGF-beta/Smad signaling pathway - cell viability counter screen (AID 1346829); further: top concentration of the series differs between compounds; nearly all actives have a fitted effect of over 45% in size
How it was run: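 Compound-treated SBE-bla HEK 293T cells (5 hr, 37 C) were assessed for viability with CellTiter-Glo in parallel with the reporter read.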

[3] = target: Thyrotropin-releasing hormone receptor (Homo sapiens) (UniProt P34981); experiment: qHTS assay to identify small molecule antagonists of the thyrotropin-releasing hormone receptor (TRHR) signaling pathway (AID 1346877; active means well fitted inhibition curve with a large enough effect in the repeat runs, not every such curve was filed as active; further: series mostly up to about 51 µM)
Thyrotropin-releasing hormone receptor (Homo sapiens), sequence (P34981 whole entry, looked up): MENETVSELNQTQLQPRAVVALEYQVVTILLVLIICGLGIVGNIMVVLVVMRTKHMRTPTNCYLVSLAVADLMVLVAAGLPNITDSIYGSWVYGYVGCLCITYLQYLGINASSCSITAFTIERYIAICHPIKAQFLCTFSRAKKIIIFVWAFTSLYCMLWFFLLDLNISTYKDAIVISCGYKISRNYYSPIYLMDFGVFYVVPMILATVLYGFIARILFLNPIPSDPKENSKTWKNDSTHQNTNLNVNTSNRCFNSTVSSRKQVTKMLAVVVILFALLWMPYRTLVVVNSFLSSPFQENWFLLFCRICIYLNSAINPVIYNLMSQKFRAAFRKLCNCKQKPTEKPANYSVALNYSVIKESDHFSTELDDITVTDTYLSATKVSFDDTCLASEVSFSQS
How it was run: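 Calcium signal in dye-loaded TRHR/HEK293 cells; compounds added 5 min before TRH (1 nM final); fluorescence monitored 3 min at 1 s steps.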

[4] = target: Thyrotropin-releasing hormone receptor (Homo sapiens) (UniProt P34981); experiment: qHTS assay to identify small molecule agonists of the thyrotropin-releasing hormone receptor (TRHR) signaling pathway (AID 1346891; calls by dose curve; further: series mostly up to about 58 µM)
How it was run: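 Readout was intracellular calcium fluorescence in TRHR-Hek293 cells. Cells were incubated 18 h, dye-loaded 2 h at 37 °C, and treated with compound in agonist mode.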

[5] = Human pregnane X receptor (PXR) small molecule agonists, qHTS cell viability counter screen (AID 1346977); further: nearly all actives have a fitted effect of over 50% in size
How it was run: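 In each well, the PXR reporter HepG2 line was checked for viability: CellTiter-Fluor reagent added 23hr post-dosing, fluorescence read after 1hr incubation at 37C.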

[6] = Caspase-3/7 induction in HepG2 cells by small molecules, qHTS assay (AID 1346978); further: nearly all actives have a fitted effect of over 15% in size
How it was run: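 Caspase-3/7 induction was measured by Caspase-Glo 3/7 luminescence (30 min, room temperature) after a 17 hr compound exposure of wild-type HepG2 cells seeded at 2,000 per well and pre-incubated 5 hr.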

[7] = Caspase-3/7 induction in CHO-K1 cells by small molecules, qHTS cell viability counter screen (AID 1346979); further: nearly all actives have a fitted effect of over 35% in size
How it was run: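 Following a 5hr settling period, CHO-K1 cells at 1,500 per well received DMSO-dissolved compounds. Cell viability was quantified 16hr later by CellTiter-Fluor fluorescence, measured after 1hr with reagent at 37C.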

[8] = Caspase-3/7 induction in CHO-K1 cells by small molecules, qHTS assay (AID 1346980); further: nearly all actives have a fitted effect of over 15% in size
How it was run: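 Luminescent Caspase-Glo 3/7 read (30min, room temperature) quantified apoptosis induction. Cells were wild-type CHO-K1, treated with compound for 17hr at 37 C and 5% CO2.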

[9] = Caspase-3/7 induction in HepG2 cells by small molecules, qHTS cell viability counter screen (AID 1346981); further: series mostly up to about 92 µM; nearly all actives have a fitted effect of over 30% in size
How it was run: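 After a 5-hr attachment period at 37 C and 5% CO2, wild-type HepG2 cells received compounds in DMSO. Sixteen hours later CellTiter-Fluor was dispensed and the fluorescent signal quantified after a further hour.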

[10] = qHTS assay to identify small molecule agonists of the TGF-beta/Smad signaling pathway (AID 1346859; active means well fitted activation curve with a large enough effect in the signal ratio in the repeat runs, not every such curve was filed as active; the % refers to the signal ratio; further: series mostly up to about 77 µM)
How it was run: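 Screening used HEK 293T SBE-bla cells at 4,000/well. Test agents: 5 hr, 37 C. Detection: FRET substrate, 2 hr RT, then excitation 405 nm with emissions at 460 and 530 nm.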
On the % scale 0 is the no-effect control and ±100 the full control effect.

CC1CCc2c(N3CCC(O)CC3)c(F)cc3c(=O)c(C(=O)O)cn1c23 (configuration not stated)
inactive: outcome [1] | outcome [2] | outcome [3] | outcome [4] | outcome [5] | outcome [6] | Potency [7] | outcome [8] | outcome [9]

CC/C(C)=N\O[Si](C)(O/N=C(\C)CC)O/N=C(\C)CC
inactive: outcome [1] | outcome [2] | outcome [10] | outcome [5] | outcome [6] | outcome [8]

C=C(C)c1cccc(C(C)(C)N=C=O)c1
inactive: outcome [1] | outcome [2] | outcome [10] | outcome [5] | outcome [6] | Potency [7] | outcome [8] | outcome [9]

O=S(=O)(O)c1ccc2c(N=Nc3ccc(S(=O)(=O)O)c4ccccc34)c(O)c(S(=O)(=O)O)cc2c1
inactive: viability change, negative = cytotoxic [1] 5.53% [at 6.97 µM] | activity change, negative = cytotoxicity [2] 12.6% [at 6.97 µM] | activation [10] 0.897% [at 6.97 µM] | caspase activation [6] -0.326% [at 8.39 µM] | caspase-3/7 activation [8] -0.308% [at 8.39 µM]

CCC(=O)c1c(O)cc(O)cc1O
inactive: outcome [1] | outcome [2] | outcome [10] | outcome [5] | outcome [6] | outcome [8] | outcome [9]

CC(C)=CCC[C@@](C)(O)[C@H]1CC=C(C)CC1
inactive: outcome [1] | outcome [2] | outcome [10] | outcome [6] | Potency [7] | outcome [8] | outcome [9]

C=CCCCC
inactive: outcome [1] | outcome [2] | outcome [10] | outcome [5] | outcome [6] | Potency [7] | outcome [8] | outcome [9]

CCc1occc(=O)c1O
inactive: outcome [1] | outcome [2] | outcome [10] | outcome [5] | outcome [6] | outcome [8] | outcome [9]

C=C(C)[C@@H]1CC=C(C)CC1
inactive: outcome [1] | outcome [2] | outcome [10] | outcome [6] | Potency [7] | outcome [8] | outcome [9]

CCCCCCCCCCCCCBr
inactive: outcome [1] | outcome [10] | outcome [3] | outcome [4] | outcome [5] | outcome [6] | Potency [7] | outcome [8] | outcome [9]

O=Cc1ccccc1Cl
inactive: outcome [1] | outcome [2] | outcome [10] | outcome [5] | outcome [6] | outcome [8] | outcome [9]

CCNC(=O)NCc1cccc(Cl)c1
inactive: outcome [1] | outcome [2] | outcome [10] | outcome [6] | outcome [8] | outcome [9]

CC1(C)Oc2ccc(C#N)cc2[C@@H](N2CCCC2=O)[C@@H]1O
inactive: outcome [1] | outcome [2] | outcome [10] | outcome [5] | outcome [6] | outcome [8] | outcome [9]

CC(=O)O[Si](C)(OC(C)=O)OC(C)=O
inactive: outcome [1] | outcome [2] | outcome [10] | outcome [6] | Potency [7] | outcome [8] | outcome [9]

CCCCCCCCCCOC(C)=O
inactive: outcome [1] | outcome [10] | outcome [3] | outcome [4] | outcome [5] | outcome [6] | Potency [7] | outcome [8] | outcome [9]

CC(C)OC(=O)OCOP(=O)(CO[C@H](C)Cn1cnc2c(N)ncnc21)OCOC(=O)OC(C)C
inactive: outcome [1] | outcome [10] | outcome [5] | outcome [6] | Potency [7] | outcome [8] | outcome [9]

CC1c2ccccc2CN1NC(=O)c1ccc(Cl)c(S(N)(=O)=O)c1 (configuration not stated)
inactive: outcome [1] | outcome [10] | outcome [3] | outcome [4] | outcome [5] | outcome [6] | Potency [7] | outcome [8] | outcome [9]

N#Cc1cscn1
inactive: outcome [1] | outcome [10] | outcome [3] | outcome [4] | outcome [5] | outcome [6] | Potency [7] | outcome [8] | outcome [9]

O=C(O)[C@H](O)c1ccccc1
inactive: outcome [1] | outcome [10] | outcome [3] | outcome [4] | outcome [5] | outcome [6] | Potency [7] | outcome [8] | outcome [9]

C=C(C)[C@@H]1CC=C(C)C(=O)C1
inactive: outcome [1] | outcome [5] | outcome [6] | Potency [7] | outcome [8] | outcome [9]

CC1(C)[C@H]2CC[C@](C)(C2)[C@H]1O
inactive: outcome [1] | outcome [10] | outcome [3] | outcome [4] | outcome [6] | Potency [7] | outcome [8] | outcome [9]

CN(C)CC/C=C1/c2ccccc2COc2ccc(CC(=O)O)cc21
inactive: outcome [1] | outcome [10] | outcome [3] | outcome [4] | outcome [5] | outcome [6] | outcome [8] | outcome [9]

CC(C)C1OCCN1CCOC(=O)NCCCCCCNC(=O)OCCN1CCOC1C(C)C (configuration not stated)
inactive: outcome [1] | outcome [10] | outcome [3] | outcome [4] | outcome [5] | outcome [6] | outcome [8] | outcome [9]

CCO
inactive: outcome [1] | outcome [10] | outcome [3] | outcome [4] | outcome [6] | Potency [7] | outcome [8] | outcome [9]

CC(C)[C@H]1CC[C@H](C)C[C@@H]1O
inactive: outcome [1] | outcome [10] | outcome [3] | outcome [4] | outcome [5] | outcome [6] | Potency [7] | outcome [8] | outcome [9]

NCC1(Cc2noc(=O)[nH]2)CCCCC1
inactive: outcome [1] | outcome [10] | outcome [5] | outcome [6] | Potency [7] | outcome [8] | outcome [9]

Reference: PubChem BioAssay (Tox21)
